Results from PubChem BioAssay (NCATS).
Inconclusive results are not listed. Active and inactive are the calls of the source. Calls come from the whole dose curve; as a rule, active = well fitted cell-killing curve with a large enough effect; inconclusive = small, poorly fitted or top-dose-only effect; inactive = flat fitted curve, though single readings scatter.

Assay: Cellular viability qHTS for adrenocortical cancer (ACC) cell line SW-13 (AID 1963989); note: nearly all actives have a fitted effect of over 65% in size;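 for activity (max response): cells grown in serum-free medium with ITS supplement; % is set by controls: 0 for no effect and ±100 for the full control effect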
Conditions: SW-13 ACC cells viability, CellTiter-Glo, 48 h; activity (max response): active compounds read low
In short: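 SW-13 cells in ITS-supplemented serum-free DMEM were plated overnight, then exposed for 48 h at 37C to compound titrations (up to 46 uM final). Viability was read by CellTiter-Glo luminescence; four-parameter logistic fits gave IC50 and efficacy.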
Potency is the fitted concentration of half-maximal effect.

| SMILES | activity (max response) | Potency |
| --- | --- | --- |
| O=C(Nc1nccs1)C(c1cc(F)ccc1O)N1Cc2ccccc2C1=O (stereo not drawn) | -2.19% (inactive) |  |
| CN1CCCN=C1COC(=O)C(O)(c1ccccc1)C1CCCCC1 (stereo not drawn) | 6.26% (inactive) |  |
| COc1cccc2c1C(=O)c1c(O)c3c(c(O)c1C2=O)C[C@@](O)(/C(CO)=N/NC(=O)CCCCCN1C(=O)C=CC1=O)C[C@@H]3O[C@H]1C[C@H](N)[C@H](O)[C@H](C)O1 |  | 3.55 µM (active) |

Assay: Cellular viability qHTS for adrenocortical cancer (ACC) cell line NCI-H295R (AID 1963990); note: nearly all actives have a fitted effect of over 60% in size;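 for activity change, negative = viability loss: 0% = DMSO only wells and -100% = full killing with cytotoxic reference compound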
Conditions: CellTiter-Glo ATP luminescence, 48 h; series mostly up to 46.1 µM; activity change, negative = viability loss: at the top concentration
In short: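 Luminescent ATP read-out (CellTiter-Glo, 20 min RT) after 48 h drug exposure of NCI-H295R cells; a titration up to 46 uM final. Data normalized to doxorubicin (100% inhibition) and DMSO (0%); 4-parameter fit gives IC50, max response.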

| SMILES | Potency | activity change, negative = viability loss |
| --- | --- | --- |
| COCCN1CCN(Cc2ccc(-c3n[nH]c4c3C(=O)c3c(NC(=O)NN5CCOCC5)cccc3-4)cc2)CC1 | 0.891 µM (active) |  |
| Cc1cc(C)nc(NS(=O)(=O)c2ccc(N)cc2)n1 |  | -2.08% (inactive) |
| O=C(Nc1ccc(C(=O)O)c(O)c1)c1ccccc1 |  | -4.84% (inactive) |
| Nc1ncnc2c1ncn2[C@@H]1O[C@H](CO)[C@@H](O)[C@H]1O |  | 23.8% (inactive) |
| C[C@H]1O[C@@H](n2cc(F)c(=O)[nH]c2=O)[C@H](O)[C@@H]1O | inactive |  |
| CCc1nnc(NS(=O)(=O)c2ccc(N)cc2)s1 |  | 9.67% (inactive) |
| C=CC(=O)Nc1cc(N2CCN(CC)CC2)ccc1Nc1cc(N(C)C(=O)Nc2c(Cl)c(OC)cc(OC)c2Cl)ncn1 |  | -0.0877% (inactive) |
| Nc1ncnc2nc[nH]c12 |  | 8.19% (inactive) |
| COc1cc(NS(C)(=O)=O)ccc1Nc1c2ccccc2nc2ccccc12 | 8.91 µM (active) |  |
| CCN(c1cc(-c2ccc(CN3CCOCC3)cc2)cc(C(=O)NCc2c(C)cc(C)[nH]c2=O)c1C)C1CCOCC1 |  | -6.4% (inactive) |
| CC(NN)c1ccccc1 (stereo not drawn) |  | -14.6% [at 20 µM] (inactive) |
| O=C1NC(=O)[C@@H](c2c[nH]c3ccccc23)[C@H]1c1cn2c3c(cccc13)CCC2 | 0.355 µM (active) |  |
| NC(=O)c1cc[n+](CC2=C(C(=O)[O-])N3C(=O)[C@@H](NC(=O)Cc4cccs4)[C@H]3SC2)cc1 |  | 0.361% (inactive) |
| CCCCNc1ccc(C(=O)OCCN(C)C)cc1 |  | -2.85% (inactive) |
| C/C(=C\c1csc(C)n1)[C@@H]1C[C@@H]2O[C@]2(C)CCC[C@H](C)[C@H](O)[C@@H](C)C(=O)C(C)(C)[C@@H](O)CC(=O)N1 | 8.91 µM (active) |  |
| CC(CSC(=O)c1ccccc1)C(=O)N1C[C@@H](Sc2ccccc2)C[C@H]1C(=O)O (stereo partly drawn) |  | -18.7% [at 20 µM] (inactive) |
| CCCc1ccc(OCC(=O)N2CCN(C(=O)COc3ccc(CCC)cc3OC)CC2)c(OC)c1 |  | -17.2% (inactive) |
| CCOc1ccc(NC(C)=O)cc1 |  | 3.89% (inactive) |
| Nc1ccc(O)c(C(=O)O)c1 |  | -5.53% (inactive) |
| CC(C)n1c(=O)cc(N[C@@H](C)c2ccccc2)[nH]c1=O |  | -6.37% (inactive) |

| SMILES | Potency | activity change, negative = viability loss |
| --- | --- | --- |
| COc1cc2c(cc1OC)CN(C(=O)[C@H](C)N[C@@H](CCc1ccccc1)C(=O)O)[C@H](C(=O)O)C2 |  | -6.3% (inactive) |
| CCOc1ccc2ccccc2c1C(=O)N[C@@H]1C(=O)N2[C@@H]1SC(C)(C)[C@@H]2C(=O)O |  | -34.2% (inactive) |
| CCOC(=O)[C@@](C)(N)Cc1ccc(O)c(O)c1 |  | 4.95% (inactive) |
| CN1C(CCl)Nc2cc(Cl)c(S(N)(=O)=O)cc2S1(=O)=O (stereo not drawn) |  | 7.94% (inactive) |
| CC(=O)O[C@]1(C(C)=O)CC[C@H]2[C@@H]3C=C(Cl)C4=CC(=O)CC[C@]4(C)[C@H]3CC[C@@]21C |  | -12.9% (inactive) |
| Cc1ccc(Sc2ccccc2N2CCNCC2)c(C)c1 | 3.55 µM (active) |  |
| CC(C)=CCC/C(C)=C/CC/C(C)=C/C(=O)OCC(=O)[C@@]1(O)CC[C@H]2[C@@H]3CCC4=CC(=O)C=C[C@]4(C)[C@H]3[C@@H](O)C[C@@]21C |  | -3.72% (inactive) |
| COCCOc1ccc(N2CCN(CCn3ncc4c3nc(N)n3nc(-c5ccco5)nc43)CC2)cc1 |  | -12.6% (inactive) |
| Nc1cccc2c1CN([C@H]1CCC(=O)NC1=O)C2=O |  | -3.58% (inactive) |
| Cc1[nH]nc2ncc(C(=O)N3CCC[C@H]3c3ccc(Cl)cc3)cc12 |  | 6.63% (inactive) |
| CCc1c(C(=O)NNC(=O)[C@@H](O)c2cc(F)cc(F)c2)ccc(O)c1C |  | 3.49% (inactive) |
| COc1cc(N2CCC(N3CCN(C)CC3)CC2)ccc1Nc1ncc(Cl)c(Nc2ccccc2P(C)(C)=O)n1 | 1.12 µM (active) |  |
| C/C=C/C=N/NC(=O)c1ccncc1 |  | -13.9% (inactive) |
| C#C[C@]1(O)CC[C@H]2[C@@H]3CCc4cc(OC5CCCC5)ccc4[C@H]3CC[C@@]21C | 14.6 µM (active) |  |
| CCNC(=O)Nc1ncc(-c2cc(-c3c(C)cc(OC)cc3C)nc(-c3cnccn3)n2)s1 |  | -1.21% (inactive) |
| COc1cc(N2CCC(N)CC2)ccc1Nc1ncc(Cl)c(-c2c[nH]c3ccccc23)n1 | 0.447 µM (active) |  |
| O=S1(=O)OC(c2ccc(O)cc2)(c2ccc(O)cc2)c2ccccc21 |  | -24.6% (inactive) |
| O=C(Nc1nccs1)C(c1cc(F)ccc1O)N1Cc2ccccc2C1=O (stereo not drawn) |  | 1.21% (inactive) |
| CN1CCCN=C1COC(=O)C(O)(c1ccccc1)C1CCCCC1 (stereo not drawn) |  | -7.47% (inactive) |
| COc1cccc2c1C(=O)c1c(O)c3c(c(O)c1C2=O)C[C@@](O)(/C(CO)=N/NC(=O)CCCCCN1C(=O)C=CC1=O)C[C@@H]3O[C@H]1C[C@H](N)[C@H](O)[C@H](C)O1 | 14.1 µM (active) |  |
